Data taken from paper PMC5540273 (PLoS ONE, 2017).
Where “and” joins values, the source holds several entries; their conditions need not be identical. Equal entries are not always repeated. Where two headings read alike, the source gives them in different places.

What was measured:
EPHB6 = settings: concentration: 1 μM, replicates: in singlicate, n = 1
ERBB2 = settings: concentration: 1 μM, replicates: in singlicate, n = 1
ERBB3 = settings: concentration: 1 μM, replicates: in singlicate, n = 1
ERBB4 = settings: concentration: 1 μM, replicates: in singlicate, n = 1
ERK1 = tested on: T1, ERK1; settings: concentration: 1 μM, replicates: in singlicate, n = 1
T1 construct: gene MAPK3

ERK2 = tested on: T2, ERK2; settings: concentration: 1 μM, replicates: in singlicate; n = 1
T2 construct: gene MAPK1

ERK3 = tested on: T3, ERK3; settings: concentration: 1 μM, replicates: in singlicate, n = 1
T3 construct: gene MAPK6

ERK4 = tested on: T4, ERK4; settings: concentration: 1 μM, replicates: in singlicate, n = 1
T4 construct: gene MAPK4

ERK5 = tested on: T5, ERK5; settings: concentration: 1 μM, replicates: in singlicate; n = 1
T5 construct: gene MAPK7

ERK8 = tested on: T6, ERK8; settings: concentration: 1 μM, replicates: in singlicate, n = 1
T6 construct: gene MAPK15
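Note: KINOMEscan kinase panel screen.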

SMILES | %Inh (EPHB6) | %Inh (ERBB2) | %Inh (ERBB3) | %Inh (ERBB4) | %Inh (ERK1) | %Inh (ERK2) | %Inh (ERK3) | %Inh (ERK4) | %Inh (ERK5) | %Inh (ERK8) | %Inh (EPHB6; 1 µM) | %Inh (ERBB2; 1 µM) | %Inh (ERBB3; 1 µM) | %Inh (ERBB4; 1 µM) | %Inh (ERK1; 1 µM) | %Inh (ERK3; 1 µM) | %Inh (ERK4; 1 µM) | %Inh (ERK8; 1 µM)
CN1c2ccc(CNc3ccc(F)cc3)cc2-c2c(cnn2C)S1(=O)=O | 0% | 13% | 9% | 0% | 0% | 0% | 0% | 0% | 0% | 0% |  |  |  |  |  |  |  | 
COc1ccc(Nc2nccc(N3CCC(NC(=O)Nc4cccc(C(C)=O)c4)C3)n2)cc1 (stereo not shown) [GSK1379731] | 0% | 14% | 0% | 5% | 0% | 0% | 7% | 0% | 0% | 25% |  |  |  |  |  |  |  | 
Cc1c(Cn2c(C)nn3c(=O)cc(N4CCOC(C)C4)nc23)cccc1C(F)(F)F (stereo not shown) [GSK2344444] | 0% | 0% | 0% | 0% | 0% | 0% | 0% | 11% | 0% | 26% |  |  |  |  |  |  |  | 
Fc1ccc(-c2nn3c(OCC(F)(F)F)cccc3c2-c2ccncc2)cc1 [GW514784] | 0% | 59% | 29% | 37% | 0% | 0% | 6% | 9% | 0% | 0% |  |  |  |  |  |  |  | 
CN(C(=O)c1ccc(-c2cc(-c3c[nH]nc3-c3ccccn3)ccn2)cc1)C1CCOCC1 [GW810083] | 0% | 38% | 16% | 0% | 0% | 4% | 11% | 7% | 0% | 1% |  |  |  |  |  |  |  | 
COC(=O)Nc1nc2cc(Oc3ccc(NC(=O)Nc4cc(F)ccc4F)cc3)ccc2[nH]1.Cl [GW701424] | 5% | 43% | 26% | 27% | 0% | 3% | 8% | 0% | 0% | 0% |  |  |  |  |  |  |  | 
NCCNS(=O)(=O)c1ccc(-c2ccnc3[nH]ccc23)cc1 [GSK977617] |  |  |  |  |  | 0% |  |  | 0% |  | 13% and 24% | 37% and 0% | 3% and 0% | 47% and 0% | 8% and 0% | 12% and 17% | 3% and 25% | 46% and 17%
O=c1cc(N2CCOCC2)nc2n(Cc3cccc(F)c3)ccn12 [GSK2297430] | 0% | 0% | 0% | 0% | 15% | 6% | 14% | 0% | 0% | 6% |  |  |  |  |  |  |  | 
COc1ccc(Nc2nccc(N3CCC(NC(=O)Nc4cc(C)ccc4C)C3)n2)cc1 (stereo not shown) [GSK1379741] | 0% | 6% | 0% | 52% | 0% | 0% | 0% | 1% | 0% | 0% |  |  |  |  |  |  |  | 
O=C(NCCNc1ccnc(Nc2ccc(F)cc2)n1)Nc1ccccc1F [GSK1379880] | 17% | 9% | 0% | 38% | 0% | 0% | 0% | 8% | 0% | 0% |  |  |  |  |  |  |  | 
COc1cc2c(cc1OCCN1CCN(C)CC1)ncc1c3ccc(C#N)cc3[nH]c21 | 53% | 43% | 4% | 29% | 0% | 12% | 0% | 10% | 22% | 0% |  |  |  |  |  |  |  | 
N#Cc1ccc(-c2cc(-c3c[nH]nc3-c3ccccn3)ccn2)cc1 [GW693028] | 2% | 28% | 0% | 27% | 6% | 0% | 0% | 3% | 0% | 10% |  |  |  |  |  |  |  | 
CC(=O)Nc1ccc(COc2ccc(Nc3ccnc4cc(-c5ccccn5)ccc34)cc2)cc1.Cl [GW440148] | 53% | 12% | 0% | 73% | 0% | 0% | 6% | 47% | 14% | 0% |  |  |  |  |  |  |  | 
CC(C)(C)n1cnc2c(N)ncnc21 [SKF-97359] | 0% | 37% | 17% | 22% | 0% | 0% | 10% | 15% | 4% | 8% |  |  |  |  |  |  |  | 
COc1ccc(CNC(=O)NC2CCN(c3ccnc(Nc4ccc(OC)cc4)n3)C2)cc1 (stereo not shown) [GSK1379727] | 26% | 39% | 10% | 2% | 0% | 0% | 0% | 20% | 0% | 0% |  |  |  |  |  |  |  | 
CCc1ccnc(/C=C/c2n[nH]c3cc(Sc4ccccc4C(=O)NC)ccc23)c1 | 35% | 2% | 0% | 21% | 0% | 5% | 0% | 9% | 0% | 0% |  |  |  |  |  |  |  | 
